Bioassay records deposited in PubChem by National Center for Advancing Translational Sciences (NCATS).
Rows were chosen to be rich in hits. Some 21% of all compounds tested hit in one or more screens of this group.
Cycloheximide cs – affects cycloheximide protein synthesis inhibition readout, counter-screen; cell reporter, cycloheximide protein synthesis inhibition counterscreen; max response, %; 12% of 300,000 active; AID 2314; in the data active = max response mostly above about 13%, no sharp cut-off; inactive = mostly below about 14%; note: read at 38.3 µM for the half of the compounds with a filed dose; 0% is about no effect
Shiga toxin inh – inhibitors of Shiga toxin in Vero cells; Vero cells, Shiga toxin protein synthesis inhibition reporter; 9.2% of 290,000 active; inhibition, % at 38.7 µM; in the data active = inhibition mostly above about 28%, no sharp cut-off; inactive = mostly below about 43%; note: 0% is about no effect
Pf growth 48h – P. falciparum growth inhibition at 48 hours (one generation) | P. falciparum luciferase growth in erythrocytes, 48 h | Potency, µM (doses to about 28.7 µM), for the others: at the top dose activity change, negative = inhibition, usual class: inhibitors | 5.9% of 310,000 active | AID 504832; note: potency is the fitted concentration of half-maximal effect; % is set by controls: 0 for no effect and ±100 for the full control effect
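First compound was added to culture medium, then infected red cells at 0.1% parasitemia and 2% hematocrit (final). After incubation at 37 C under 5% CO2, luciferase detection reagent was dispensed and light output recorded.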
Pf growth 96h – P. falciparum growth inhibition at 96 hours | P. falciparum luciferase reporter growth, 96 h | Potency, µM (highest dose often 28.7 µM), for the others: at the highest dose activity change, negative = inhibition, usual class: inhibitors | 6.9% of 320,000 active; note: potency is the fitted concentration of half-maximal effect; % is set by controls: 0 for no effect and ±100 for the full control effect
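Infected RBCs, 2% Hct / 0.05% parasitemia final; luciferase-reporter P. falciparum; cpd 96 h, 37 C, 5% CO2; luciferase detection reagent; luminescence.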
NS1 inh – inhibitors of influenza NS1 protein function; Potency, µM (titrated, usually from 46.1 µM), for the others: at the highest dose activity, positive = more growth; 0.4% of 270,000 active; calls by dose curve; note: potency is the fitted concentration of half-maximal effect; actives are rising curves; nearly all actives have a fitted effect of over 50% in size
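OD600 was taken as the measure of yeast growth restored by compound in an NS1-expressing S. cerevisiae strain. Cells had been washed out of glucose medium and diluted 1:100 into galactose -URA medium, pH 6.0.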
Numbers without * were called inactive; i = inactive; ? = inconclusive; nt = no result given; + = active, no number; [ ] = dose if it differs, or a comment. Unless noted, calls come from the whole dose curve; as a rule, active = well fitted inhibition curve with a large enough effect; inconclusive = small, poorly fitted or top-dose-only effect, or another doubt; inactive = no such curve, though single readings can be large or run the other way.

SMILES | Cycloheximide cs | Shiga toxin inh | Pf growth 48h | Pf growth 96h | NS1 inh
COc1ccc(C/C(C)=N/NC(=O)c2cccnc2)cc1 | 27* | 11 | 3% | 37% | 7%
O=C(CCC1CCCC1)NNC(=O)c1cc2ccccc2cc1O | 8 | -3 | 19% | 55% | 11%
CCN(CC(=O)Nc1ccccc1SC)Cc1nc2ccccc2c(=O)[nH]1 | -2 | -3 | 55% | -16% | -2%
Cc1ccc(C(=O)O/N=C(\N)c2cccc([N+](=O)[O-])c2)cc1 | 39* | 69* | 134% | 142% | -48%
O=C1NC(Cc2c[nH]c3ccccc23)C(=O)N1CCOc1ccc(F)cc1 (stereo not given) | 1 | -10 | 6% | 4% | 1%
Nc1nc2c(c(=O)[nH]1)C(c1ccccc1)C1=C(N2)c2ccccc2C1=O (stereo not given) | 0 | 11 | 9.3µM* | 10µM* | 4%
Cc1cc(Cl)c(S(=O)(=O)Nc2cccc(O)c2)cc1OCC(N)=O | 3 | 8 | 2% | 31% | 14%
N/C(=N\OC(=O)c1ccc2c(c1)OCO2)c1ccncc1 | 35* | 44 | 54% | -23% | -1%
Cn1ncc(Br)c1N1C(=O)CCC1=O | -2 | -2 | 29% | 50% | 5%
O=c1[nH]c(C2CCN(S(=O)(=O)c3ccc(C(F)(F)F)cc3)CC2)nc2c1nnn2Cc1ccc(F)cc1 | -2 | -8 | 12µM* | 38% | ?
CCCCn1c(N)c(N(CCOC)C(=O)c2cc(CC)c(C)s2)c(=O)[nH]c1=O | nt | nt | ? | -1% | nt
NC1=NC(=Nc2ccc(Br)cc2)c2ccccc21 | 26* | 62* | -1% | -8% | -19%
CCCCOc1ccc(S(=O)(=O)Nc2cccnc2)cc1 | 13 | -9 | 0% | 2.3µM* | -10%
O=C(O)c1ccccc1NC(=O)c1cc(-c2ccccc2)nc2ccccc12 | -4 | -5 | 4% | -19% | -12%
O=C(NCCc1c[nH]c2ccccc12)c1ccc(Cl)cc1 | 48* | 127* | 68% | ? | -79%
CC(C)c1cccc(C(C)C)c1NC(=O)CN1CCCC1 | -2 | -7 | ? | 11% | -10%
CCOc1cccc(N2C(=O)CC(N(CCc3ccc(OC)c(OC)c3)C(=O)CC)C2=O)c1 (stereo not given) | 1 | 12 | 0% | 5.9µM* | -11%
Cc1ccccc1C(=O)NCC(=O)O | 11 | -13 | -10% | 26% | 6%
CC1CCCC(NC(=O)C2CCN(C(=O)Nc3ccccc3)CC2)C1C (stereo not given) | nt | nt | -13% | 3% | nt
CC(C)(C)[C@H]1C=C(C(=O)N2CCN(Cc3ccc4c(c3)OCO4)CC2)O[C@@H](OCCCCO)C1 | 4 | -8 | ? | ? | 2%
CC(=O)NC(Cc1cccc(F)c1)C(=O)NC1CCN(c2nnnn2-c2ccccc2)CC1 (stereo not given) | -2 | 24 | -10% | ? | 3%
C=C1c2ccccc2O[C@H](C(=O)OCC)[C@@H]1CCC(C)C (tested in a mixture with another compound) | 9 | i | nt | nt | nt
CC(C)Sc1nnc(NC(=O)C2CC2)s1 | 35* | + | 47% | 35% | ?
COc1ccccc1NC(=O)Nc1ccnn1C1CCN(C(=O)c2cccnc2)CC1 | 0 | 13 | -13% | ? | 0%
CCOC(=O)C(C)n1cnc2c(oc3ccccc32)c1=O (stereo not given) | 27 | 45 | 7% | ? | ?
SMILES | Cycloheximide cs | Shiga toxin inh | Pf growth 48h | Pf growth 96h | NS1 inh
CCOC(=O)c1c(C)n(CC(O)CN(CC)CC)c2cc(Br)c(OC)cc12 (stereo not given) | 1 | -16 | ? | 15µM* | nt
COc1cccc(NC(=O)CC(=O)c2ccccc2)c1 | 59* | 100* | 5% | 129% | 1%
CC1CCCC(C)N1C(=O)CSc1nc2ccccc2s1 (stereo not given) | 35* | 126* | -9% | nt | -2%
C#CCOCCOCCOCCNc1nc(N2CCN(C(=O)CCCCCCCCCCNC(=O)[C@H](CCCCN)n3cc(C)nn3)CC2)nc(N2CCN(C(=O)CCCCCCCCCCNC(=O)[C@H](CCCN=C(N)N)n3cc(C[C@@H](C)CC)nn3)CC2)n1 | nt | nt | 1.9µM* | 1.5µM* | nt
Cc1cc(=O)oc2cc(OCC(=O)OCC(=O)NCCc3ccccc3)ccc12 | 1 | -2 | ? | -24% | -12%
Cc1cc(C)n(-c2nc3c(c(=O)[nH]c(=O)n3C)n2C(C)C)n1 | -4 | 17 | -12% | -13% | 2%
CCC(=O)NC(c1ccc(Cl)cc1Cl)c1ccc2cccnc2c1O (stereo not given) | 11 | nt | 2.9µM* | 139% | -115%
COc1ccc(C2=NOC(C(=O)Nc3ccc4c(c3)OCO4)C2)cc1OC (stereo not given) | 28* | 89* | -22% | -7% | nt
Cc1ccc(C)c(N2CCN(c3cnn(-c4nc5ccccc5s4)c(=O)c3Cl)CC2)c1 | 64* | 138* | 194% | 218% | -5%
COc1ccc(OCC(=O)N/N=C(\C)c2cc3ccccc3o2)cc1 | 26* | 57* | 33% | -7% | 3%
CCN(CC)c1ccc(C(=O)OCC(=O)Nc2sccc2C#N)cc1 | 27* | 39* | 52% | 36% | -15%
CC(C)Cc1nnc(NC(=O)CCC(=O)N2CCN(C3CCCC3)CC2)s1 | -1 | -11 | -4% | -21% | -3%
Nc1ccc(C23CC4CC(CC(CO)(C4)C2)C3)cc1 | 19* | 12 | -4% | ? | ?
Cc1nn2c(NCCCn3ccnc3)cc(C(C)C)nc2c1-c1ccccc1 | 2 | -7 | 2.1µM* | 8.3µM* | -3%
CCCCC(O)(c1ccc(F)cc1)C(CN1CCOCC1)c1ccc(Cl)cc1 (stereo not given) | 1 | -6 | 1.9µM* | 43% | -12%
CN(C)CCCN(C(=O)c1sc2ccccc2c1Cl)c1nc2ccc(F)cc2s1 | 37* | 79* | 107% | 110% | -1%
Cc1ccc(CCNC(=O)C2CCCN(S(=O)(=O)c3cccc4nsnc34)C2)cc1 (stereo not given) | -1 | -2 | nt | 4.1µM* | -9%
Cc1ccc(C2CC(c3ccc(NS(C)(=O)=O)cc3)=NN2C(=O)c2ccco2)cc1 (stereo not given) | -1 | 16 | -17% | ? | ?
CCCCCCC(=O)N(O)C1CC(=O)N(c2ccc(Br)cc2)C1=O (stereo not given) | -4 | -12 | 13µM* | 2% | -66%
CCc1ccc(C(=O)NNC(=O)C2CSC3(C)CCC(=O)N23)cc1 (stereo not given) | nt | nt | -22% | 2% | nt
CCCCOc1cccc(C(=O)NC(=S)Nc2cccnc2)c1 | 10 | -4 | 27% | 52% | 18%
Cc1ccc(-c2c(C(=O)N/N=C/c3ccco3)nnn2-c2nonc2N)cc1 | -4 | -5 | ? | ? | 12%
CCn1c(/C=C/c2ccccc2F)nc2ccccc2c1=O | 18* | 12 | 4% | ? | -17%
Cc1cc(=O)n2nc(-c3ccccc3)sc2n1 | 38* | 61* | 101% | nt | -10%
COc1ccccc1N1CCN(CCCNC(=O)Cn2ncc3c([nH]c4ccccc43)c2=O)CC1 | -4 | -8 | ? | ? | 3%
COc1ccc(C2CC(c3ccc(F)cc3)n3nc(NS(C)(=O)=O)nc3N2)cc1 (stereo not given) | 0 | -1 | 13% | 59% | -1%
CC1(c2ccc3noc(-c4cccc(F)c4)c3c2)OCCO1 | 10 | 11 | 222% | -24% | nt
CNC(=S)N1CCN(c2c(F)cc3c(=O)c(C(=O)O)cn(C4CC4)c3c2OC)CC1C (stereo not given) | -9 | -12 | nt | 13µM* | 3%
Cc1ccc(NS(=O)(=O)c2ccc(Br)s2)nc1 | 8 | 42 | 29% | 0% | -1%
O=C(CN1CCN(Cc2ccccc2F)C1=O)NCCc1ccc(Cl)cc1 | -5 | -8 | nt | 17% | -10%
